Screens from PubChem.
Shown is part of a subset that was picked to be rich in hits.
KDM5B inh: inhibitors of human KDM5B histone demethylase; Q9UGL1; KDM5B demethylase, FDH-coupled NADH fluorescence (FDH is formaldehyde dehydrogenase); Potency, µM (highest dose often 57.7 µM), hits mostly inhibitors; 220,000 tested, 2.6% active; AID 1347165; active = well fitted inhibition curve with a large enough effect; also: nearly all actives have a fitted effect of over 70% in size
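Coupled FDH/NAD⁺ fluorescence readout. KDM5BΔAP 200 nM final; compound titration, 10 min RT preincubation; substrate mix 12.5 µM H3K4me3, 25 µM 2-OG, 50 µM Fe(II), 100 µM ascorbate, 0.25 mM NAD⁺, 0.25 U/mL FDH; ΔRFU over 30 min.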
A number is an active result; – = inactive.

SMILES	KDM5B inh
O=S(=O)(c1ccc(Cl)cc1)c1nnn2c1nc(N1CCCCC1)c1ccccc12	–
Cc1ccccc1Nc1nc(C(=O)N2CCCC2)cs1	–
Cc1nc(NC2CCCC2)sc1C(=O)Nc1ccccc1	–
CC(=O)NCc1ccc(S(=O)(=O)N2CCN(c3ccccn3)CC2)cc1	–
Nc1ccccc1OC1CCCCC1	–
O=C(NCc1ccc(Cl)cc1)c1cnn2ncccc12	35.5µM
CC(C)Sc1ccc(C(=O)NCC(O)c2ccccc2)cc1 (stereo not given)	–
CCc1noc(-c2ccn3c(CNC(=O)c4ccc(N(CC)CC)cc4)nnc3c2)n1	–
COC[C@@H]1CN(C(=O)c2ncccc2C)C[C@H]1C(N)=O	–
COCCn1c(-c2ccc(Cl)cc2)n[nH]c1=S	–
Cc1ccc(-c2cc3ccccc3[nH]2)cc1	–
CC1=CCC(CO)(CO)C(C)C1 (stereo not given)	–
Cc1oc2cc(OC(=O)c3ccco3)ccc2c(=O)c1-c1ccccc1	–
CC(=O)Nc1cccc(C(=O)NCCn2ccn3nc(-c4ccc(C)cc4C)cc3c2=O)c1	–
CCCCn1c(N)c(N(CC)C(=O)Cn2c(CC)nc3ccccc32)c(=O)[nH]c1=O	–
O=C(CCC(=O)c1ccc(F)cc1)OCC(=O)c1cc(Cl)ccc1Cl	–
O=C(CCc1cccs1)N(Cc1cccnc1)C1CC1	–
CC(SC(C)c1ccccc1F)C(=O)NC(N)=O (stereo not given)	–
Cc1ccccc1S(=O)(=O)N1CCC(CCC(=O)NC2CCS(=O)(=O)C2)CC1 (stereo not given)	–
COc1ncccc1-c1ccnc(-c2nnc(C)n2Cc2ccccc2)c1	28µM
CC(=O)c1c(C)nn(CCC(=O)N[C@@H]2CCNC[C@H]2O)c1C	–
COc1ccc(-c2cc(-c3cccnc3OC)cn3cncc23)cc1	35.5µM
CC(=O)N/N=C/c1ccc(C(C)C)cc1	–
OCC1CN(c2ncccn2)CC12CCN(Cc1ccncc1)CC2 (stereo not given)	22µM
COc1nccnc1NC1CCN(C(=O)c2ccco2)CC1	25.1µM
SMILES	KDM5B inh
CC(C)CC(NC(=O)C1CCC(C(C)C)CC1)C(=O)O (stereo not given)	–
COc1ccc(C2=C(O)C(=O)N(Cc3ccc(Cl)cc3)C2c2ccccc2F)cc1 (stereo not given)	–
c1ccc(CC2=NOC3(CCN(Cc4ccccc4)C3)C2)cc1 (stereo not given)	32µM
COc1ccc(-c2ccc3c(n2)c(=O)ncn3CC2CC2)cc1OC	–
O=C(c1cc(F)ccc1F)N1CC(Oc2ccc(-c3nc(-c4ccccc4)no3)cc2)C1	–
Brc1cc2c(cc1CSc1ccccn1)OCCO2	–
CC(C)CCn1nc(C(=O)OCC(=O)NC23CC4CC(CC(C4)C2)C3)c2ccccc2c1=O	–
CNC(=O)N1CCC(Cc2noc(-c3ccncc3)n2)C1 (stereo not given)	–
CC(=O)N1Cc2ccccc2CC2(CCN(CC3CCCCC3)CC2)C1	–
COc1ncc(-c2ccnc(-c3nnc(C)n3CCc3ccccc3)c2)cn1	–
C=CCNC(=O)C(NC(=O)c1ccc(OC)cc1)C1CCN(C(=O)c2cccc(F)c2)CC1 (stereo not given)	–
O=C(c1cc(Br)cn2ccnc12)N1CCC(N2CCCCC2)CC1	28.2µM
CCCCNC(=O)Cc1csc2nc(C)c(-c3cc(C)n(-c4cc(Cl)ccc4C)n3)c(=O)n12	25µM
CCOc1ccccc1CN(C)C1CCc2nn(CC3CC3)c(=O)n2CC1 (stereo not given)	–
O=C(NC1CCCN(c2ccc(C(F)(F)F)cn2)C1)c1ccnc(Cl)c1 (stereo not given)	–
CNC(=S)NNC(=O)c1csc(C)c1C	–
COc1ccc(CN2CCOC(c3cccnc3)C2)cc1Cn1cccn1 (stereo not given)	–
O=c1c2nc(-c3cccc(O)c3)ccc2ncn1Cc1ccccn1	–
COc1ccc(Nc2cc3c(cn2)CN(Cc2ccncc2)CCN3)cn1	–
O=C(c1cc(=O)c2cc(Br)ccc2o1)N(Cc1cccs1)c1ccccn1	–
CC(C)c1cc(C(=O)Nc2ccc(Cl)cc2)nn1C1CCS(=O)(=O)C1 (stereo not given)	–
CC(C)CN1C(=O)c2cccn2CC1C(=O)NCc1ccc(Cl)cc1 (stereo not given)	–
CCc1ccc(-c2noc(CSc3nc4ccccc4o3)n2)cc1	–
O=C(NNC(=S)Nc1ccc(Cl)cc1Cl)c1ccc(Cl)c(Cl)c1	–
Cc1cccc(C(=O)NCc2nnc3cc(-c4nc(C)no4)ccn23)c1	25.1µM
SMILES	KDM5B inh
O=C(CSc1ncc(-c2ccccc2)o1)Nc1ccc(Cl)cc1	–
CCOc1cc(/C=C/c2ccc3cccc(OC(C)=O)c3n2)ccc1OC(C)=O	–
Cc1noc(C)c1-c1cc2c(c(-c3ccc(CO)cc3)c1)C(=O)N(C)C2	–
O=C(NCc1cccc(F)c1)N1CCc2nc3cc(-c4ccccc4)[nH]n3c(=O)c2C1	12.6µM
CCOC(=O)c1c(C)[nH]c(NC(=O)Nc2ccc(-c3ccccc3)cc2)c1C	–
Cc1cc(CN2CCC3(CC2)CN(C2CCC2)CC3CO)n(C)n1 (stereo not given)	18µM
Clc1ccc(CSc2nc3ncccc3[nH]2)cc1Cl	–
COc1ccc(-c2cc3c(ccn3C)c(C(=O)NCCc3cnc[nH]3)n2)cn1	35µM
Cc1cc(C)c2c(CN3CCN(c4ccccn4)CC3)cc(=O)oc2c1	–
Cc1ccc(S(=O)(=O)c2nnn3c2nc(N2CCCCC2)c2ccccc23)cc1	–
CNC(=O)CCn1ncc2cc(OCc3ccccc3-c3ccc(OC)cc3)ccc21	31.6µM
Cc1ccc(CN2CCC3(CC2)CN(c2ncccn2)CC3CO)cc1C (stereo not given)	25µM
COC(=O)CNC(=O)N1CCCCC1c1nc(CCOc2cccc(C)c2)no1 (stereo not given)	–
Cc1ccc(S(N)(=O)=O)cc1C(=O)N[C@H](c1cnn(C)c1)C1CC(O)C1 (stereo not given in full)	–
CCOC(=O)COc1ccc2c(=O)c(Oc3ccc(OC)cc3)c(C)oc2c1	–
COc1cccc(CC(=O)NC2CCCN(c3cc(-c4ccc(F)cc4)[nH]n3)C2)c1 (stereo not given)	–
Cc1nn(-c2nc3ccccc3o2)c2c1C(c1ccc(C(F)(F)F)cc1)CC(=O)N2 (stereo not given)	–
COc1ccc(CC(=O)N2CCN(c3cc(-c4ccccc4)[nH]n3)CC2)cc1	–
Cc1cccc2nc(C(=O)N3CCC(=O)N(CC4CC4)C(C(C)C)C3)cn12 (stereo not given)	–
O=Cc1cccc(OCc2ccc(Cl)c(Cl)c2)c1	–
Cc1onc(-c2cnn(C)c2NCc2ccc(C#N)cc2)c1C(=O)NCC1CCOCC1	–
Cc1ccc(F)cc1NC(=O)C(C)C	–
N#Cc1ccc(NC(=O)N2CCN(Cc3nc(-c4cccc(C(F)(F)F)c4)no3)CC2)cc1	–
CCNc1ncc(C(=O)N[C@H](c2cnn(C)c2)C2CC(O)C2)cn1 (stereo not given in full)	28.2µM
COc1cn(CC(=O)Nc2ccc(C(F)(F)F)cc2)c(CN2CCOCC2)cc1=O	–
OC1CCC(NCc2ccc(-c3cnc4c(OCc5ccccc5)nccn34)cc2)CC1 (stereo not given)	28.2µM
CN1C(=O)C(CC(=O)N(C)C2CCNCC2)(Cc2ccccc2)c2ccccc21 (stereo not given)	–
Cc1ccc(CS(=O)CCC(=O)Nc2ccccc2)cc1 (stereo not given)	–
